In PubChem BioAssay (NCI) one finds growth data, which are given here for 13 molecules.

Among the test systems are HCT-15 colon; HT29 colon; SNB-75 CNS; SNB-19 CNS; U251 CNS; PC-3 prostate; SK-MEL-5 melanoma; UACC-62 melanoma; LOX IMVI melanoma; SK-MEL-28 melanoma.
Assay in all cases: NCI-60 one-dose screen, 48 h (100 = growth as untreated, 0 = no growth, -100 = all killed)
Common to all, as to settings: 10 µM unless noted

Compounds without any hit were thinned out: in the full panel of roughly 83,000, 20% have a hit.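 Results are percent growth after 48 hours of single-concentration exposure. 100 means growth as in untreated cells, lower positive values show inhibition; negative values down to -100 show cell death.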 Unmarked numbers belong to inactive results. The source made the active and inactive calls. Rule for the calls: active = growth percent below 10; inactive = the rest.

For the molecule `O=c1cc(CNc2cc(F)cc(F)c2)c2ccc(I)cc2[nH]1`, the growth with HCT-15 colon was 32.1%; in the experiment on HT29 colon it was 8.99% (active); in the experiment with SNB-75 CNS it was -9.56% (active); in the experiment on SNB-19 CNS it was 49.8%; with U251 CNS, 31.8%; with PC-3 prostate, 26.7%. The growth in the experiment with SK-MEL-5 melanoma is 18.5%; in the experiment on UACC-62 melanoma, 36.7%; in the experiment on LOX IMVI melanoma, 41%; in the experiment with SK-MEL-28 melanoma it was 64%.
Take `CN(C)CCC(CCN(C)C)(C(=O)O)c1ccccc1`: the growth in the experiment with HCT-15 colon is 99.7%; in the experiment on HT29 colon, 96.6%; with SNB-75 CNS, 97.2%; in the experiment on SNB-19 CNS it was 101%; in the experiment with U251 CNS, 102%; with PC-3 prostate, 92.7%. Besides, the growth in the experiment on SK-MEL-5 melanoma is 102%; in the experiment with UACC-62 melanoma, 103%; in the experiment on LOX IMVI melanoma, 106%; with SK-MEL-28 melanoma, 105%.
On to `Brc1ccc(Nc2nc(Nc3cnc4ccccc4c3)c3[nH]cnc3n2)cc1`, for which the growth in the experiment on HCT-15 colon was 83%; in the experiment on HT29 colon, 70.7%; in the experiment on SNB-75 CNS, 77.5%; with SNB-19 CNS it was 93.6%; with U251 CNS, 89.4%; in the experiment on PC-3 prostate it was 27.6%. The growth in the experiment with SK-MEL-5 melanoma was 72.6%; in the experiment on UACC-62 melanoma, 66.8%; in the experiment with LOX IMVI melanoma it was 63.7%; in the experiment with SK-MEL-28 melanoma, 94.2%.
As to `N#Cc1c(-c2ccccc2)cc(-c2ccccc2)n(CCCCC(=O)NO)c1=O`, the growth is 13.8% with HCT-15 colon; 19.1% in the experiment with HT29 colon; -8.42% (active) in the experiment on SNB-75 CNS; 43.3% with SNB-19 CNS; 29.1% in the experiment on U251 CNS; 32.9% in the experiment with PC-3 prostate. Further, the growth is -53% (active) in the experiment with SK-MEL-5 melanoma, 2.89% (active) in the experiment on UACC-62 melanoma, -54.9% (active) in the experiment on LOX IMVI melanoma and 17.6% in the experiment with SK-MEL-28 melanoma.
For the molecule `COc1ccc(-c2cc(-c3cc(OC)ccc3OC)nc(SCC(C)=O)c2C#N)cc1`, the growth is 52.7% in the experiment on HCT-15 colon; 81.8% in the experiment with HT29 colon; 42.7% in the experiment on SNB-75 CNS; 75.8% with SNB-19 CNS; 74.4% with U251 CNS; 56.2% in the experiment on PC-3 prostate. In addition, the growth is 65.7% in the experiment on SK-MEL-5 melanoma, 67.1% in the experiment on UACC-62 melanoma, 57.9% with LOX IMVI melanoma and 68% in the experiment on SK-MEL-28 melanoma.
For the molecule `O=C(/C=C/c1ccco1)Nc1ncc(Cc2cc(Cl)ccc2Cl)s1`, the growth in the experiment on HCT-15 colon was 13.5%; in the experiment with HT29 colon, 9.68% (active); in the experiment on SNB-75 CNS, 16.6%; in the experiment on SNB-19 CNS, 44.8%; in the experiment on U251 CNS, 18.9%; in the experiment on PC-3 prostate it was 25.3%. Further, the growth in the experiment with SK-MEL-5 melanoma is 15.2%; in the experiment with UACC-62 melanoma it was 26.9%; with LOX IMVI melanoma, 25.9%; with SK-MEL-28 melanoma, 57%.
As for `N#Cc1ccccc1-c1ccc(CN2C(=O)S/C(=C\c3ccc(Br)cc3)C2=O)cc1`, the growth in the experiment on HCT-15 colon was 98.7%; in the experiment with HT29 colon it was 104%; in the experiment with SNB-75 CNS, 82.8%; in the experiment on SNB-19 CNS it was 93.5%; in the experiment on U251 CNS, 96.4%; in the experiment with PC-3 prostate it was 99.9%. Further, the growth in the experiment on SK-MEL-5 melanoma was 98.7%; with UACC-62 melanoma, 88.7%; with LOX IMVI melanoma it was 101%; with SK-MEL-28 melanoma, 108%.
Take `O=C(C[C@]1(O)C(=O)Nc2ccc(Br)cc21)c1ccco1`: the growth was 105% with HCT-15 colon; 101% in the experiment with HT29 colon; 96.1% in the experiment with SNB-75 CNS; 95.6% with SNB-19 CNS; 100% in the experiment on U251 CNS; 92.6% with PC-3 prostate. The growth is 93.3% in the experiment on SK-MEL-5 melanoma, 90.7% in the experiment on UACC-62 melanoma, 89.9% in the experiment on LOX IMVI melanoma and 117% in the experiment on SK-MEL-28 melanoma.
On to `Cc1ccc2c(/C=C/C(=O)c3cc(CN4CCOCC4)c(O)c4nc(C)ccc34)cc(CN3CCOCC3)c(O)c2n1`, for which the growth in the experiment with HCT-15 colon was 0.566% (active); in the experiment with HT29 colon it was -6.31% (active); with SNB-75 CNS, 23.3%; in the experiment with SNB-19 CNS, 36.4%; in the experiment on U251 CNS it was -24% (active); in the experiment on PC-3 prostate it was 19.9%. For the same molecule, the growth in the experiment on SK-MEL-5 melanoma is 4.68% (active); in the experiment on UACC-62 melanoma, -0.641% (active); in the experiment with LOX IMVI melanoma, -66.8% (active); in the experiment with SK-MEL-28 melanoma, -19.9% (active).
On to `COCC(=O)Oc1cc(-c2ccc(C)cc2C)c(OC(=O)COC)c(-c2ccc(C)cc2C)c1`, for which the growth in the experiment with HCT-15 colon was 10.2%; in the experiment with HT29 colon, 34.3%; in the experiment with SNB-75 CNS, 80.4%; with SNB-19 CNS it was 60.9%; with U251 CNS, 46.7%; in the experiment on PC-3 prostate, 43.4%. The growth with SK-MEL-5 melanoma is 13.7%; with UACC-62 melanoma, 45.1%; in the experiment on LOX IMVI melanoma, 35.6%; with SK-MEL-28 melanoma, 87.9%.
`CC1(C)CC[C@]2(CO)CC[C@]3(C)[C@](O)([C@H](O)C[C@@H]4[C@@]5(C)CCCNC(C)(C)[C@@H]5CC[C@]43C)[C@@H]2C1`: the growth in the experiment with HCT-15 colon was 88.5%; with HT29 colon, 20.6%; in the experiment with SNB-75 CNS, 88.7%; in the experiment with SNB-19 CNS, 103%; with U251 CNS, 79.6%; in the experiment with PC-3 prostate, 75.9%. For the same molecule, the growth with SK-MEL-5 melanoma was 96.8%; in the experiment on UACC-62 melanoma it was 103%; in the experiment on LOX IMVI melanoma it was 87.8%; in the experiment on SK-MEL-28 melanoma, 100%.
In the case of `O=C(Nc1cc(Cl)ccc1O)c1ccccc1Nc1ccnc(C(F)(F)F)c1`, the growth in the experiment on HCT-15 colon was 14.1%; in the experiment with HT29 colon, 38.2%; in the experiment with SNB-75 CNS, 55.6%; in the experiment with SNB-19 CNS, 16.2%; in the experiment on U251 CNS it was 10.8%; in the experiment on PC-3 prostate it was 7.3% (active). Besides, the growth in the experiment with SK-MEL-5 melanoma was -43.8% (active); in the experiment on UACC-62 melanoma, 23.1%; with LOX IMVI melanoma it was 18.8%; with SK-MEL-28 melanoma it was 75%.
`Cc1cc(N2CCN(CC(=O)Nc3ccc4c(ccn4Cc4ccccc4)c3)CC2)nc(N2CCOCC2)n1`: the growth in the experiment with HCT-15 colon was 65.1%; in the experiment on HT29 colon, 67.3%; with SNB-75 CNS, 88.7%; in the experiment with SNB-19 CNS it was 84.3%; with U251 CNS, 70.8%; in the experiment with PC-3 prostate, 57%. The growth was 83.1% in the experiment on SK-MEL-5 melanoma, 67.7% with UACC-62 melanoma, 88.2% with LOX IMVI melanoma and 91.4% with SK-MEL-28 melanoma.
